Measurements from PubChem BioAssay (Tox21).
Inconclusive results are not listed. Calls of active or inactive are those of the source. Unless noted, calls come from the whole dose curve; as a rule, active = well fitted curve in the direction sought with a large enough effect in the repeat runs; inconclusive = weak or mixed curves; inactive = no such curve, though single readings can be large; an effect the other way counts as inactive or inconclusive.

Key:
[1] = qHTS assay to identify small molecule agonists of the hypoxia (HIF-1) signaling pathway - cell viability counter screen (AID 1224844; calls by dose curve; note: nearly all actives have a fitted effect of over 50% in size)
Outline: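 Luminescent ATP content (CellTiter-Glo, 30 min, room temperature) served as the viability measure in HRE-bla ME-180 cells exposed to compounds for 17 hrs in low-serum medium (0.5% dialyzed FBS).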

[2] = qHTS assay to identify small molecule agonists of H2AX (AID 1224845; active = well fitted activation curve with a large enough effect in the signal ratio in the repeat runs, not every such curve was filed as active; the % refers to the signal ratio; note: potency is the fitted concentration of half-maximal effect)
Outline: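 Phospho-H2AX Ser139 measured by HTRF (ex 320 nm; em 665 and 620 nm) after 24 hr antibody incubation. Compounds, 15 concentrations, 0.76% DMSO, were applied to CHO-K1 cells for 3hr at 37C before lysis.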

[3] = qHTS assay to identify small molecule agonists of the hypoxia (HIF-1) signaling pathway (AID 1224846; active = well fitted activation curve with a large enough effect in the signal ratio in the repeat runs, not every such curve was filed as active; the % refers to the signal ratio)
Outline: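 Measured by blue/green FRET after loading CCF4-AM: beta-lactamase expressed from a hypoxia response element in ME-180 cells. Test agents were delivered in DMSO and left 17 hrs; cells had been plated 5 hrs earlier in low-serum (0.5% dialyzed FBS) medium.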

[4] = qHTS RealTime-Glo MT Cell Viability Assay in HEK293 cells - 32 hour (AID 1224868); note: nearly all actives have a fitted effect of over 50% in size; note: potency is the fitted concentration of half-maximal effect; for activity change, negative = cytotoxic: top concentration of the series differs between compounds
Outline: (§1)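 Cells + reagent dispensed (600 cells/well, HEK293) → 5 h at 37 C/5% CO2 → 23 nL compound in DMSO pinned → 40 h at 37 C → luminescence read at 0, 8, 16, 24, 32, 40 h.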

[5] = A CellTox Green Cytotoxicity Assay to monitor cytotoxicity in HEK293 cells - 0 hour (AID 1224869); note: nearly all actives have a fitted effect of over 50% in size
Outline: (§2)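 Each value comes from one timepoint of a single continuous run in which HEK293 cells with CellTox Green were exposed to compound for up to 40 h at 37 C, dye fluorescence rising with cell death.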

[6] = A CellTox Green Cytotoxicity Assay to monitor cytotoxicity in HEK293 cells - 40 hour (AID 1224871); note: nearly all actives have a fitted effect of over 45% in size
Outline: as §2

[7] = qHTS RealTime-Glo MT Cell Viability Assay in HEK293 cells - 40 hour (AID 1224874); conditions: RealTime-Glo luminescence; max response: hits give low values; note: nearly all actives have a fitted effect of over 50% in size; note: potency is the fitted concentration of half-maximal effect
Outline: (§3)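 qHTS format; HEK293 cells with NanoLuc/prosubstrate reagent, 37 C/5% CO2 for 5 h pre-dosing; compounds 23 nL in DMSO; luminescence at each time point reflects viable cells.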

[8] = A CellTox Green Cytotoxicity Assay to monitor cytotoxicity in HEK293 cells - 24 hour (AID 1224875); note: series mostly up to about 77 µM; nearly all actives have a fitted effect of over 45% in size
Outline: as §2

[9] = A CellTox Green Cytotoxicity Assay to monitor cytotoxicity in HepG2 cells - 16 hour (AID 1224876); note: nearly all actives have a fitted effect of over 45% in size
Outline: (§4)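 Continuous culture of HepG2 cells with a membrane-impermeant DNA dye; rising fluorescence marks dead cells. Compound exposure lasted up to 40 h at 37 C, with reads every 8 h from 0 h.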

[10] = qHTS RealTime-Glo MT Cell Viability Assay in HepG2 cells - 32 hour (AID 1224877); note: nearly all actives have a fitted effect of over 55% in size
Outline: (§5)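 Real-time, nonlytic viability: 600 HepG2 cells/well mixed with NanoLuc enzyme plus prosubstrate; 5 h settle, compound (DMSO) added by pintool; luminescence monitored over 40 h at 37 C.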

[11] = A CellTox Green Cytotoxicity Assay to monitor cytotoxicity in HepG2 cells - 24 hour (AID 1224878); note: nearly all actives have a fitted effect of over 45% in size
Outline: as §4

[12] = A CellTox Green Cytotoxicity Assay to monitor cytotoxicity in HepG2 cells - 40 hour (AID 1224879); note: nearly all actives have a fitted effect of over 40% in size
Outline: as §4

[13] = qHTS RealTime-Glo MT Cell Viability Assay in HEK293 cells - 0 hour (AID 1224880)
Outline: as §3

[14] = qHTS assay to identify small molecule agonists of H2AX - cell viability counter screen (AID 1224847; calls by dose curve; note: top concentration of the series differs between compounds; nearly all actives have a fitted effect of over 30% in size)
Outline: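 Compounds tested at 15 concentrations were incubated 3 hr at 37C with wild-type CHO-K1 cells; cellular ATP-based luminescence (CellTiter-Glo) indicated viability.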

[15] = qHTS RealTime-Glo MT Cell Viability Assay in HEK293 cells - 16 hour (AID 1224872)
Outline: as §1

[16] = qHTS RealTime-Glo MT Cell Viability Assay in HepG2 cells - 8 hour (AID 1224873); note: nearly all actives have a fitted effect of over 55% in size
Outline: (§6)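 Real-time viability: cells seeded at 600 per well together with NanoLuc and cell-permeant prosubstrate, compounds added after 5 h incubation. Luminescence tracked at 0, 8, 16, 24, 32 and 40 h of exposure.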

[17] = qHTS assay to identify small molecule antagonists of the estrogen related receptor (ERR) signaling pathway from Tox21 library (AID 1224848); note: nearly all actives have a fitted effect of over 50% in size
Outline: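 Reading was by luminescence 30 min after ONE-Glo addition. Before that, ERR cells at 2,000 per well had rested 6 h at 37 C/5% CO2 and then received pin-tooled compounds in DMSO for 18 h at 37 C.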

[18] = qHTS assay to identify small molecule agonists of the estrogen related receptor (ERR) signaling pathway from Tox21 library (AID 1224849; calls by dose curve; note: nearly all actives have a fitted effect of over 15% in size)
Outline: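 We plated ERR reporter cells, waited 6 h, added compounds in DMSO by pin tool and incubated them 18 h at 37 C. ONE-Glo was then added and luminescence read after 30 min.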

[19] = qHTS RealTime-Glo MT Cell Viability Assay in HepG2 cells - 24 hour (AID 1224867); note: nearly all actives have a fitted effect of over 50% in size
Outline: as §5

[20] = qHTS RealTime-Glo MT Cell Viability Assay in HepG2 cells - 40 hour (AID 1224870); note: nearly all actives have a fitted effect of over 50% in size
Outline: as §6
% is set by controls: 0 for no effect and ±100 for the full control effect.

Cc1ccc(C(=O)c2ccccc2)cc1
inactive: Potency [1] | Potency [2] | outcome [3] | Potency [4] | outcome [5] | Potency [6] | max response [7] -1.28% | outcome [8] | outcome [9] | Potency [10] | outcome [11] | Potency [12] | Potency [13]

Cc1coc2ccccc2c1=O
inactive: Potency [1] | Potency [2] | outcome [3] | outcome [14] | Potency [4] | outcome [5] | Potency [6] | Potency [15] | outcome [16] | max response [7] -0.146% | outcome [8] | outcome [9] | Potency [10] | outcome [11] | Potency [12]

CO[Si](C)(OC)c1ccccc1
inactive: Potency [1] | Potency [2] | outcome [3] | Potency [17] | outcome [18] | outcome [19] | Potency [4] | outcome [5] | Potency [20] | Potency [6] | Potency [15] | outcome [16] | max response [7] -2.44% | outcome [8] | outcome [9] | outcome [11] | Potency [12] | Potency [13]

C=C[Si](OC(C)=O)(OC(C)=O)OC(C)=O
inactive: Potency [1] | Potency [2] | outcome [3] | outcome [14] | outcome [19] | Potency [4] | outcome [5] | Potency [6] | Potency [15] | outcome [16] | max response [7] 4.65% | outcome [8] | outcome [9] | outcome [11] | Potency [12] | Potency [13]

CO/N=C(\C(=O)N[C@@H]1C(=O)N2C(C(=O)O)=C(CSc3nc(=O)c(O)nn3C)CS[C@H]12)c1csc(N)n1
inactive: Potency [1] | Potency [2] | outcome [14] | Potency [17] | outcome [18] | outcome [19] | Potency [4] | outcome [5] | Potency [6] | Potency [15] | outcome [16] | max response [7] 11.9% | outcome [8] | outcome [9] | Potency [10] | outcome [11] | Potency [12] | Potency [13]

Cc1ccccc1N=C(N)N=C(N)N
inactive: Potency [1] | Potency [2] | outcome [3] | outcome [19] | Potency [4] | outcome [5] | Potency [20] | Potency [6] | outcome [16] | max response [7] -9.52% | outcome [8] | Potency [10] | outcome [11] | Potency [12]

CCCCc1nc(Cl)c(CO)n1Cc1ccc(-c2ccccc2-c2nn[nH]n2)cc1
inactive: Potency [1] | Potency [2] | outcome [3] | outcome [14] | Potency [4] | outcome [5] | Potency [20] | Potency [6] | Potency [15] | outcome [16] | max response [7] -16.9% | outcome [8] | outcome [9] | Potency [10] | outcome [11] | Potency [12]

CN(C)C(=O)Oc1ccc[n+](C)c1
inactive: Potency [1] | Potency [2] | outcome [14] | Potency [17] | outcome [18] | Potency [4] | outcome [5] | Potency [20] | Potency [6] | Potency [15] | max response [7] 5.97% | outcome [8] | outcome [9] | Potency [10] | outcome [11]

CC[N+](CC)(CC(=O)Nc1c(C)cccc1C)Cc1ccccc1 (tested in a mixture with another compound)
inactive: Potency [1] | Potency [2] | outcome [3] | outcome [14] | Potency [4] | outcome [5] | Potency [6] | Potency [15] | outcome [16] | max response [7] -5.24% | outcome [8] | outcome [9] | Potency [10] | outcome [11] | Potency [12]

Cc1ccnc(NS(=O)(=O)c2ccc(N)cc2)n1
inactive: Potency [1] | Potency [2] | outcome [14] | Potency [17] | outcome [18] | outcome [19] | Potency [4] | outcome [5] | Potency [20] | Potency [6] | Potency [15] | outcome [16] | max response [7] 6.66% | outcome [8] | outcome [9] | Potency [10] | outcome [11] | Potency [12] | Potency [13]

Nc1ccn([C@@H]2O[C@H](CO)[C@@H](O)C2(F)F)c(=O)n1
inactive: Potency [1] | outcome [3] | outcome [14] | outcome [5] | Potency [20] | Potency [6] | outcome [16] | outcome [8] | outcome [9] | Potency [10] | outcome [11]
active: Potency [2] 982 nM | Potency [4] 1070 nM | Potency [7] 756 nM

CC(=O)OCC(=O)[C@@]1(O)[C@H](C)C[C@H]2[C@@H]3CCC4=CC(=O)C=C[C@]4(C)[C@@]3(F)[C@@H](O)C[C@@]21C
inactive: Potency [1] | Potency [2] | outcome [14] | Potency [17] | outcome [18] | outcome [19] | Potency [4] | outcome [5] | Potency [6] | Potency [15] | outcome [16] | max response [7] 5.93% | outcome [8] | outcome [9] | Potency [10] | outcome [11] | Potency [12] | Potency [13]

CC(C)C[C@@H](N)C(=O)O
inactive: activity change, negative = cytotoxicity [1] 2.77% [at 15.8 µM] | activation (H2AX phosphorylation) [2] -1.49% [at 31.6 µM] | activity change, negative = cytotoxicity [14] -4.41% [at 31.6 µM] | activity, negative = inhibition [17] 12.8% [at 19 µM] | activity change, positive = activation [18] 7.21% [at 19 µM] | activity change, negative = cytotoxicity [19] 3.14% [at 15.8 µM] | activity change, negative = cytotoxic [4] 5.13% [at 15.8 µM] | cytotoxicity [5] -0.288% [at 15.8 µM] | activity change, negative = cytotoxic [20] 2.01% [at 15.8 µM] | cytotoxicity increase [6] -2.15% [at 15.8 µM] | activity change, negative = cytotoxicity [15] 5.2% [at 15.8 µM] | viability change, negative = cytotoxic [16] 0.12% [at 15.8 µM] | max response [7] 5.97% | activity change [8] -2.57% [at 15.8 µM] | activity change, negative = cytotoxic [10] 4.67% [at 15.8 µM] | cytotoxicity [11] -14.3% [at 15.8 µM] | cytotoxicity increase [12] 0.791% [at 15.8 µM]

CCCC[N+](C)(CCCC)CCCC
inactive: Potency [1] | Potency [2] | outcome [3] | Potency [4] | outcome [5] | Potency [20] | Potency [6] | Potency [15] | max response [7] -1.08% | outcome [8] | outcome [9] | Potency [10] | outcome [11] | Potency [12] | Potency [13]

CO[C@@]1(NC(=O)C(C(=O)O)c2ccc(O)cc2)C(=O)N2C(C(=O)O)=C(CSc3nnnn3C)CO[C@@H]21 (stereo not given in full)
inactive: Potency [1] | Potency [2] | outcome [14] | Potency [17] | outcome [18] | Potency [4] | outcome [5] | Potency [20] | Potency [6] | Potency [15] | outcome [16] | max response [7] 11.1% | outcome [8] | Potency [10] | outcome [11] | Potency [12] | Potency [13]
